Screen size: about 310,000 compounds; about 380 (0.12%) were called active.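 The calls were made as follows: active = B-score of the integrated fluorescence ratio above library mean plus 3 SD, and starting fluorescence ratio within library mean plus 5 SD; inactive = the rest.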 The sample as a whole holds a higher share of actives than the screen did.
biological target: Short transient receptor potential channel 6 (Mus musculus) (UniProt Q61143); test: small molecules opening TRPC6 cation channel – cell-based, HEK293, membrane potential dye, primary screen (AID 2550); details: HEK293-TRPC6 membrane potential dye fluorescence, at 10 µM; hits give high values;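 also: higher score means more depolarization so channel activation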
Sequence (Q61143 whole entry, looked up): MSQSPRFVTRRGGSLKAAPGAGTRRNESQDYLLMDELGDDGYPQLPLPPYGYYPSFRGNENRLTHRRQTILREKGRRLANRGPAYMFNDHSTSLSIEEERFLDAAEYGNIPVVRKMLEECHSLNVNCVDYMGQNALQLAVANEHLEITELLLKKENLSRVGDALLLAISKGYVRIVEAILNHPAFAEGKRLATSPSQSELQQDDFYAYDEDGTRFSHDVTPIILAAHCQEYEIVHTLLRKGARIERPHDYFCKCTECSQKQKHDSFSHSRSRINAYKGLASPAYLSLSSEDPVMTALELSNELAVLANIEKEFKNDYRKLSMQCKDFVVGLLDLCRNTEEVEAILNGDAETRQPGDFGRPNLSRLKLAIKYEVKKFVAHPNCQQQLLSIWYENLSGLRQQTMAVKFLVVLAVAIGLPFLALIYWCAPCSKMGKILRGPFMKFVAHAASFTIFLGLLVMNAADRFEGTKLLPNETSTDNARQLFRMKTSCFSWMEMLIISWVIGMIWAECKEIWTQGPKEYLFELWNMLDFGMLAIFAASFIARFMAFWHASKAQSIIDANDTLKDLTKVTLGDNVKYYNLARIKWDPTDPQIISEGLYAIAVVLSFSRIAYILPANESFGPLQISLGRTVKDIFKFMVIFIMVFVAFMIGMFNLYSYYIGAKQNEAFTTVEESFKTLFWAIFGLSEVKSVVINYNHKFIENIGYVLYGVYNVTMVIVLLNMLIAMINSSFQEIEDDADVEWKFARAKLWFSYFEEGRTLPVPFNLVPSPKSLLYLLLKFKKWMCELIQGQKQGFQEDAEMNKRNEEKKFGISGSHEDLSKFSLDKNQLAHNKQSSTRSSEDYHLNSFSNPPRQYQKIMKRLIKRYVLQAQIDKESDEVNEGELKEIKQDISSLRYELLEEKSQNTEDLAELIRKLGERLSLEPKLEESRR

Structure (SMILES) | B-score
Cc1cc(N2CCN(c3ccc(F)cc3)CC2)n2ncnc2n1 | inactive
O=C(CCN1C(=O)C2CCCCC2C1=O)Nc1ccc(OC(F)F)cc1 (configuration not stated) | inactive
CN1CCN(/N=C/c2ccc(-c3ccc([N+](=O)[O-])cc3)o2)CC1 | 16.2 (active)
CCOC(=O)N1CCN(C(=O)CSc2nc(=O)n3cccc(C)c3n2)CC1 | inactive
CC(C)(C)NC(=O)C(=O)NCc1ccncc1 | inactive
COC(=O)CNc1nc(Cl)nc(N2CCC(C)CC2)n1 | inactive
COc1ccc(CNC(=O)COC(=O)/C=C/c2ccc(S(=O)(=O)N3CCOCC3)cc2)cc1 | inactive
CCOc1ccc(CN(C)C(=O)c2ccc(=O)[nH]c2)cc1 | inactive
O=C(NCCNc1ccccc1[N+](=O)[O-])c1ccccc1F | inactive
Cc1c(S(=O)(=O)NC(C)c2ccccc2)c(=O)n(C)c(=O)n1C (configuration not stated) | inactive
CCc1ccccc1OCC(=O)Nc1ccc2c(c1)OCCO2 | inactive
COc1cc(CNCCN(C)C)ccc1OCc1c(F)cccc1Cl | 12.5 (active)
O=C1C2C3C=CC(C4CC34)C2C(=O)N1/N=C/c1ccc(-c2ccccc2[N+](=O)[O-])o1 (configuration not stated) | inactive
CC1(C)OC(=O)C(=CSc2ccc(C(C)(C)C)cc2)C(=O)O1 | inactive
COC(=O)[C@@H]1CC(O)CN1C(=O)C12CC3CC(CC(C3)C1)C2 (some centres not stated) | inactive
CC(C)(C)n1nnnc1C(c1ccc(Cl)cc1)N1CCSCC1 (configuration not stated) | inactive
O=C1NC(=O)C(c2ccc(Cl)cc2)N1 (configuration not stated) | inactive
CCCN(CCC)c1nc2c(C)cccn2c(=O)c1/C=C1/SC(=S)N(Cc2ccco2)C1=O | inactive
CCOC(=O)c1sc2nc(C)[nH]c(=O)c2c1C | inactive
C[C@]1(C(=O)NCCc2c[nH]c3ccccc23)C=C[C@@H](Cc2ccccc2)N1C(=O)c1ccccc1 | inactive
COc1ccccc1CN1CCNC(=O)C1CC(=O)N(C)CC1CCOCC1 (configuration not stated) | inactive
CCCN(CCc1ccccc1)C1CCc2c(O)cccc2C1 (configuration not stated) | 16.8 (active)

Structure (SMILES) | B-score
CCOC(=O)N1CCC(O)(c2cc(C)c(C)cc2C)CC1 | inactive
CC(=O)N/C(=C/c1ccc(Cl)cc1)C(=O)NCCc1c[nH]c2ccccc12 | inactive
CC(C)C(c1nnnn1C(C)(C)C)N1CCN(Cc2cccnc2)CC1 (configuration not stated) | inactive
CCN1C(=NCCc2cccnc2)N[C@@H](c2ccccc2)[C@H](C(=O)OC)[C@H]1C | inactive
O=C(NNc1ccccc1Cl)C(O)(c1cccc(C(F)(F)F)c1)c1cccc(C(F)(F)F)c1 | inactive
CC(=O)Nc1ccc(CN2CCC(Oc3ccc(C(=O)N4CCCC4)cc3)CC2)cc1 | inactive
COc1ccc2[nH]c(=O)c(CNc3ccc(C)c(C)c3)cc2c1 | inactive
CCCCN=C(N)/C(C(=O)OCC)=C(\O)c1ccc(OC)cc1 | inactive
COC(=O)c1ccc(NC(=O)CSc2nnc(CNc3ccc(OC)cc3)n2C)cc1 | inactive
CCCCn1c(O)c(N=NC(=O)Cn2c(C(F)(F)F)nc3ccccc32)c2ccccc21 | inactive
Cc1cccc(NC(=O)C(C)N2C(=O)C3C4CC(C(Br)C4Br)C3C2=O)c1 (configuration not stated) | inactive
CCOC(=O)c1sc2nc(CSCC(=O)OCc3ccc(C(=O)OC)o3)[nH]c(=O)c2c1C | 18.9 (active)
Cc1cc(C)cc(C(=O)N(CCc2ccccc2)C2=CC3CCC(C2)N3C)c1 (configuration not stated) | inactive
CCc1ccc(C(=O)NNC(=O)C2CCN(c3ncnc4sc(C)c(C)c34)CC2)cc1 | inactive
CCN(CC(=O)NCc1ccc(Cl)cc1)C(=O)CSc1ccccc1 | inactive
CCOCCCN1C(=O)C2C(C(=O)Nc3ccc(OCC)cc3)C3C=CC2(O3)C1C(=O)NC1CCCCC1 (configuration not stated) | inactive
Cc1sc(NC(=O)C2C3CCC(O3)C2C(=O)O)c(C(=O)OC(C)C)c1-c1ccc(Cl)cc1 (configuration not stated) | inactive
Cc1cc(C)nc(SC(C)C(=O)N/N=C/c2cccs2)n1 (configuration not stated) | inactive
Cc1ccc(C)c(-c2nnc(NC(=O)CS(=O)(=O)c3ccccc3)o2)c1 | inactive
CC1CCCCC1NC(=O)CSc1nnc(-c2ccncc2)n1CCCN(C)C (configuration not stated) | inactive
CN1C(C(=O)NCC2CC2)CC2Cn3c(nc4ccccc43)C21 (configuration not stated) | inactive
CCc1ccc(C2C(C#N)=C(N)N(N3CCOCC3)C3=C2C(=O)CC(C)(C)C3)s1 (configuration not stated) | inactive

Structure (SMILES) | B-score
COc1ccc(CC(NC(C)=O)C(=O)NC2CCN(C(=O)C3CC3)CC2)cc1OC (configuration not stated) | inactive
O=C(O)CC(Cn1cnnn1)c1ccccc1 (configuration not stated) | inactive
O=C(N/N=C/c1ccc(Cl)c(Cl)c1)c1ccc2nc[nH]c2c1 | inactive
CCOC1CCCCC1NS(=O)(=O)c1ccc(Cl)cc1 (configuration not stated) | inactive
CCC(C(=O)OC)n1cnc2scc(-c3ccc(C)cc3)c2c1=O (configuration not stated) | inactive
CC(=O)c1ccc(N2CCN(S(=O)(=O)c3c(C)[nH]c(=O)[nH]c3=O)CC2)cc1 | inactive
COC(=O)[C@@H](Cc1ccccc1)NC(=O)NCCc1ccccc1 | inactive
CC(=O)c1c(C)[nH]c(C(=O)N2CCN(S(=O)(=O)c3ccc(F)c(F)c3)CC2)c1C | inactive
COc1ccccc1N1CCN(C(=O)c2ccc(NC3=NC4CS(=O)(=O)CC4S3)cc2)CC1 (configuration not stated) | inactive
COc1cccc(C2c3[nH]c4ccccc4c3CCN2Cc2cccc(C)n2)c1 (configuration not stated) | inactive
Cc1ccc(NC(=O)c2sc3nc(N)c(C#N)cc3c2N)cc1 | inactive
Cc1cc(/C=N/n2cnnc2)c(C)n1-c1ccc2ncccc2c1 | inactive
CC(NCc1ccccc1OC1CCCC1)c1ccccc1 (configuration not stated) | 14.5 (active)
O=C(Nc1ccc(N2CCCC2=O)cc1)c1cncc(Br)c1 | inactive
O=[N+]([O-])c1cccc(/C=N/Nc2ncc(Br)cn2)c1 | inactive
Cc1ccc(Cl)cc1N1CCN(C(=O)c2cccc3c(=O)c(C)c(-c4ccccc4)oc23)CC1 | inactive
O=C(NCCS(=O)(=O)NCc1ccc(Cl)cc1)c1ccccc1 | inactive
CCC1OC(c2ccc([N+](=O)[O-])cc2)=Nc2ccccc21 (configuration not stated) | inactive
CN1C(CC(=O)Nc2ccc(Br)cc2)c2ccccc2CC1(C)C (configuration not stated) | inactive
O=C(NCc1ccccc1)C(c1ccco1)N(C(=O)c1csnn1)c1ccccc1F (configuration not stated) | inactive
Nc1[nH][nH]c(=O)c1N=Nc1ccc2c(c1)OCO2 | inactive
CCOc1ccc(-c2c(C)n([O-])c3c([n+]2=O)CCCC3)cc1 | inactive

Structure (SMILES) | B-score
COc1ccc(-n2ncc3c2CC(C)(C)CC3NC(=O)CCc2c(C)noc2C)cc1 (configuration not stated) | inactive
CCOC(=O)CSC1=N/C(=C/c2ccc(-n3cncn3)cc2)C(=O)N1C(C)=O | inactive
O=S(=O)(NC(=S)Nc1ccccc1)c1ccc(F)cc1 | inactive
O=C(NC1CCCCC1)C1CC(=O)N(CCc2ccccc2)C1 (configuration not stated) | inactive
C=CCc1ccc(OCCOc2cccc(/C=N/n3cnnc3)c2)c(OC)c1 | inactive
Cc1ccc(NC(=O)CN2C(=O)NC(C)(c3ccc(Cl)cc3)C2=O)c(Br)c1 (configuration not stated) | inactive
CCO[C@@H]1OC(C(=O)NC2CC2)=C[C@H](C)[C@H]1CCCO | inactive
CN1CCN(/N=C/c2ccc(C#N)cc2)CC1 | inactive
CCOC(=O)Cn1c(=O)oc2cc(S(=O)(=O)N(C)Cc3ccco3)ccc21 | inactive
Nc1c(C(=O)c2cccs2)sc2nsc(SCCN3CCCCC3)c12 | 19.2 (active)
COCC1CCN(C(=O)C2CCC(=O)N(Cc3cccc(C(F)(F)F)c3)C2)CC1 (configuration not stated) | inactive
CC(=O)N1N=C(c2ccncc2)OC1(Cc1ccccc1)Cc1ccccc1 | inactive
CC(=O)Nc1ccc(NC(=O)COc2ccc(S(=O)(=O)NC(C)c3ccccc3)cc2)cc1 (configuration not stated) | inactive
Cc1ccccc1-n1nnnc1SCCCC(=O)c1ccc(F)cc1 | inactive
Cc1cccc(C)c1NC(=O)CSc1nc2c([nH]1)c(=O)n(C)c(=O)n2C | inactive
O=C(Nc1cc(-c2nn(CC(=O)N3CCCCC3)c(=O)c3ccccc23)ccc1N1CCOCC1)c1ccc(Cl)cc1 | inactive
C=CCc1cc(S(=O)(=O)c2ccc(O)c(CC=C)c2)ccc1O | inactive
Cn1c(SCC(=O)Nc2ccc(Cl)cc2)nc(O)cc1=O | inactive
COc1ccc(NC(=O)c2oc3ccc(S(=O)(=O)N4CCOCC4)cc3c2C)cc1 | inactive
COCCOC(=O)c1sc(=S)n(CCOC)c1N | inactive
Cc1cccc(N2CCN(C(c3ccc(N(C)C)cc3)c3nnnn3C(C)(C)C)CC2)c1C (configuration not stated) | inactive
Cc1nnc(NC(=O)Cn2c(=O)sc3ccccc32)s1 | inactive

Structure (SMILES) | B-score
O=C(O)CCn1c(SCc2cc(=O)n3ccccc3n2)nc2ccsc2c1=O | inactive
Cc1ccc(-c2csc(NCCc3nc4cc(Cl)c(Cl)cc4n3CCOCCO)n2)cc1 | inactive
COc1nc(N(C)C)nc(N2CC(=O)N(CCNS(=O)(=O)c3ccc(C)cc3)C2=N)n1 | inactive
COCCNC(=O)/C(C#N)=C/c1nc(N(C)C)n(-c2ccc(F)cc2)c1Cl | inactive
COc1ccc(CCC(=O)c2ccc(OC)cc2)cc1 | inactive
CCOCCCN(C)C1CCN(C(=O)c2oc3ccccc3c2NC(=O)Cc2cccc([N+](=O)[O-])c2)CC1 | inactive
Cc1cccc2[nH]c(CN(C)C(=O)C3CCC(=O)N(CCc4ccccc4)C3)nc12 (configuration not stated) | inactive
Oc1ccc(CNc2ccccc2O)cc1 | inactive
CCn1ccnc1CN1CCCC(C(=O)c2ccc3c4c(cccc24)CC3)C1 (configuration not stated) | inactive
O=C(COc1cc2oc(=O)c3c(c2cc1Cl)CCC3)NCCCN1CCOCC1 | inactive
CCCCNC(=O)N1CCN(S(C)(=O)=O)CC1 | inactive
Cc1cc2c(cc1C)[n+](C)cn2CC(O)COCC1CC=CCC1 (configuration not stated) | inactive
COc1cccc(-c2cccc(NC(=O)C3CCN(C4CCC4)CC3)c2)c1 | inactive
O=S(=O)(c1cccc(Cn2nnc(-c3ccc(F)cc3)n2)c1)N1CCOCC1 | inactive
O=C1/C(=C\c2ccsc2)NC(=S)N1c1ccccc1 | inactive
CCC(=O)c1ccc(OCC(=O)OCC(=O)NC2CCCCCC2)cc1 | inactive
COc1ccc(-n2cc(-c3ccccc3)c3c(=S)nc[nH]c32)cc1 | inactive
COc1cc(/C=C2/SC(=S)N(Cc3ccccc3)C2=O)cc(OC)c1O | inactive
N#Cc1ccc(-c2ccc(Cl)cc2)nc1Oc1ccc(F)cc1 | inactive
